Screening data as filed in PubChem BioAssay.
The list is not random: actives were taken first. Their share in the collection is about 12%.
JMJD2A Tudor inh: qHTS Assay for Inhibitors of JMJD2A-Tudor Domain; actives 4.4% (n = 390,000); Lysine-specific demethylase 4A (Homo sapiens), O75164; AlphaScreen JMJD2A-Tudor / H3K4me3 peptide binding; Potency, µM (highest dose often 114 µM), most hits filed as inhibitors; also: nearly all actives have a fitted effect of over 50% in size
BAZ2B block: qHTS Assay for Inhibitors of BAZ2B. actives 4.4% (n = 360,000). Bromodomain adjacent to zinc finger domain protein 2B (Homo sapiens), Q9UIF8. AlphaScreen BAZ2B-H3K14Ac peptide displacement. Potency, µM (doses to about 114 µM), usual class: inhibitors. AID 504333, 2011; also: nearly all actives have a fitted effect of over 60% in size
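Complex of BAZ2B and biotin-H3K14Ac (50 nM apiece) forms over 30 min at RT, then faces library compounds up to 110 uM for another 30 min; AlphaScreen beads added, 20 min dark incubation, luminescence read.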
HP1b binding inh: HTS for Inhibitors of HP1-beta Chromodomain Interactions with Methylated Histone Tails; Chromobox protein homolog 1 (Homo sapiens), P83916; AlphaScreen HP1-beta / biotin-H3K9me3 peptide binding; Potency, µM (series often up to 114 µM), most hits filed as inhibitors; actives 0.56% (n = 390,000); AID 540317, 2011; also: nearly all actives have a fitted effect of over 70% in size
Target sequence (P83916 whole entry, looked up): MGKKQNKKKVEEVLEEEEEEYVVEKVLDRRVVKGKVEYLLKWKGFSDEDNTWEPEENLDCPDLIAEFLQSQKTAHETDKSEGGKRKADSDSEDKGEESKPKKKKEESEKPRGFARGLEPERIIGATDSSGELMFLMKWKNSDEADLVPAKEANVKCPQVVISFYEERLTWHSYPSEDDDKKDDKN
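Compound inhibition of the preformed complex between 50 nM HP1-beta and 50 nM biotinylated H3K9me3 peptide was read by AlphaScreen. Buffer was PBS pH 7.4 with 0.01% Tween-20. Incubations ran 30 min at room temperature, with 10 ug/mL donor/acceptor beads.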
L3MBTL1 inh: qHTS Assay for the Inhibitors of L3MBTL1; Lethal(3)malignant brain tumor-like protein 1 (Homo sapiens), Q9Y468; AlphaScreen L3MBTL1–H3K9me1 peptide binding; Potency, µM (top dose mostly 57.1 µM), usual class: inhibitors; actives 0.66% (n = 230,000); AID 485360, 2010; also: nearly all actives have a fitted effect of over 60% in size
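First, the protein-peptide complex forms for 30 min at room temperature (L3MBTL1 50 nM, biotinylated H3K9me1 peptide 75 nM). Next, compounds are pin-transferred and incubated 30 min. Finally, AlphaScreen beads are added and read after 30 min.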
G9a block: qHTS Assay for Inhibitors of Histone Lysine Methyltransferase G9a | Histone-lysine N-methyltransferase EHMT2 (Homo sapiens), Q96KQ7 | G9a H3K9 monomethylation, AlphaScreen, 2 h | Potency, µM (top dose mostly 102 µM), most hits filed as inhibitors | actives 8.8% (n = 350,000) | AID 504332, 2011; also: nearly all actives have a fitted effect of over 75% in size
Target sequence (Q96KQ7 913-1193 limits assumed): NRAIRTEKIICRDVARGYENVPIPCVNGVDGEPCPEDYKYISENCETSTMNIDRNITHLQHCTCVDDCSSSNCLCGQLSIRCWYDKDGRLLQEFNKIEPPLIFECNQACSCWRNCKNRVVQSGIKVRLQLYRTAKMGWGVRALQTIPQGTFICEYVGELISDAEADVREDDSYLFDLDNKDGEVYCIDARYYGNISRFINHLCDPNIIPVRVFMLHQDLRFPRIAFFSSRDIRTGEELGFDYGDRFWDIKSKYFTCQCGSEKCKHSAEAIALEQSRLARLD
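G9a (20 nM) was preincubated 15 min with compound, then reacted 2 h at room temperature with 500 nM biotin-H3K9 peptide and 20 µM SAM. Monomethyl-H3K9 detected by AlphaScreen using anti-H3K9me1 antibody.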
Sfp inh: qHTS Assay for Inhibitors of Bacillus subtilis Sfp phosphopantetheinyl transferase (PPTase); Biochemical Sfp PPTase activity, qHTS; Potency, µM, most hits filed as inhibitors; actives 3.5% (n = 310,000); AID 1490, 2009;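 also: the enzyme is Sfp with the accession as filed and its product quenches rhodamine fluorescence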
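After 15 min at room temperature with compound, 15 nM Sfp received 5 uM rhodamine-CoA plus 12.5 uM BHQ-2-ybbR (50 mM Hepes pH 7.6, 10 mM MgCl2). Rate came from the fluorescence difference over 30 min, ex 525/em 598 nm.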
Of the large screens only hits and unclear results are named; the others gave an inactive call; ! = a repeat was not active. Calls follow the shape of the dose curve; as a rule, active = well fitted curve in the direction sought with a large enough effect; inconclusive = small, poorly fitted or top-dose-only effect, or another doubt; inactive = no such curve, though single readings can be large; an effect the other way counts as inactive or inconclusive.

COC(=O)CSC1=C(C#N)C(c2cccc(OC)c2)CC(=O)N1 (stereo unspecified)	G9a block 70.8µM (no result: L3MBTL1 inh)
CCC(C(=O)NC1CCCCC1)n1c(SCc2cccc(C)c2)nc2ccncc21 (stereo unspecified)	G9a block 50µM!
Cc1c(Cl)cccc1Nc1nn2c(=O)c3ccc(C(=O)NCCC4=CCCCC4)cc3nc2s1	none (no result: L3MBTL1 inh, Sfp inh)
CN1C(=O)c2[nH]nc(-c3ccc(F)cc3)c2C1c1cccc(O)c1 (stereo unspecified)	none (no result: L3MBTL1 inh, Sfp inh)
CCCn1c2ccccc2c2cnn(CC(=O)N(CCCOC(C)C)Cc3ccco3)c(=O)c21	JMJD2A Tudor inh inconclusive, G9a block inconclusive (no result: L3MBTL1 inh, Sfp inh)
N=c1n(CCN2CCCCC2)c2ccccc2n1CC(O)c1cccc(Br)c1 (stereo unspecified)	G9a block 50.1µM
COc1cc(S(=O)(=O)NCCc2c(C)[nH]c3ccccc23)c(C)cc1C	JMJD2A Tudor inh 28.2µM, BAZ2B block 35.5µM, HP1b binding inh inconclusive, G9a block inconclusive (no result: L3MBTL1 inh, Sfp inh)
Cc1cc2c(s1)c1cnn(Cc3c(F)ccc(C)c3Cl)c(=O)c1n2C	none (no result: BAZ2B block, HP1b binding inh, L3MBTL1 inh, G9a block, Sfp inh)
O=C(N/N=C/c1cc(Br)c(O)c(Br)c1O)c1cccnc1	JMJD2A Tudor inh 50µM, BAZ2B block 35µM, G9a block inconclusive (no result: L3MBTL1 inh)
CCOc1ccc(S(=O)(=O)N(CC(=O)Nc2ccc3c(c2)OCO3)c2ccccc2)cc1	none (no result: L3MBTL1 inh, Sfp inh)
COc1ccc(-c2cc(C(=O)OC(C)C(=O)Nc3c(C)n(C)n(-c4ccccc4)c3=O)c3ccccc3n2)cc1 (stereo unspecified)	none
CCN(C(=O)CSc1nnc(C)n1Cc1ccccc1)C1CCS(=O)(=O)C1 (stereo unspecified)	G9a block 25µM (no result: L3MBTL1 inh)
O=S(=O)(c1ccccc1)c1nc(-c2ccc(Cl)cc2)oc1NCCCN1CCOCC1	JMJD2A Tudor inh inconclusive, G9a block 45µM (no result: Sfp inh)
O=C(COc1ccc(S(=O)(=O)NC2CCCCC2)cc1)NCc1ccccn1	none
O=C(CSc1n[nH]c(-c2ccncc2)n1)c1cccc([N+](=O)[O-])c1	G9a block 22µM, Sfp inh inconclusive
CCc1cc(C(=O)Nc2cc(Cl)ccc2N2CCN(C)CC2)sc1C	G9a block inconclusive (no result: Sfp inh)
COc1ccccc1NC(=O)CCC(=O)c1ccc(-c2ccccc2)cc1	JMJD2A Tudor inh 25µM
CNC(=O)CSc1nnc(NC(=O)Nc2ccccc2)s1	G9a block 16µM (no result: L3MBTL1 inh, Sfp inh)
N#CC1=C(N)Oc2ccc3ccc(O)cc3c2C1c1cccnc1 (stereo unspecified)	none
Cn1cnnc1SCC(=O)NCCc1ccccc1	none (no result: L3MBTL1 inh)
COC(=O)[C@@H]1C[C@@]2(O)[C@H](O)[C@H](O)[C@H](O)C[C@H]2N1Cc1ccc(N2CCN(C)CC2)cc1	none (no result: JMJD2A Tudor inh, BAZ2B block, HP1b binding inh, L3MBTL1 inh, G9a block)
O=C(c1ccc2c(c1)N(Cc1ccc(Cl)cc1)C(=O)c1ccccc1S2=O)N1CCCCC1 (stereo unspecified)	none (no result: L3MBTL1 inh, Sfp inh)
O=S(=O)(c1ccc(-c2csc(=Nc3ccc(OC(F)(F)Cl)cc3)n2CCCO)cc1)N1CCCC1	JMJD2A Tudor inh inconclusive, BAZ2B block 89µM, G9a block 1µM (no result: L3MBTL1 inh, Sfp inh)
O=C(CCS(=O)(=O)c1ccccc1)Nc1nc2cc3c(cc2s1)OCO3	BAZ2B block 71µM, G9a block inconclusive
O=C(NC(=S)Nc1ccccn1)c1ccccc1	G9a block 50µM, Sfp inh inconclusive (no result: L3MBTL1 inh)
